Compound activity deposited in PubChem BioAssay by National Center for Advancing Translational Sciences (NCATS).
Shown are actives, neighbours in structure and some others; about 0.74% of the full set was active somewhere.
Akt phos inh = Akt phosphorylation inhibition; Neuro2A IGF-stimulated pAkt S473 HTRF, 20 min; hits give low values; activity change, % for hits at 50 µM; 0.32% of 360,000 active; AID 651550; in the data active = activity change below about -80%; inconclusive = mostly about -51% to -80%
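Single-point screen (50 µM final compound) in Neuro2A cells stimulated 20 min with 6 nM IGF at 37 deg C. After lysis, Ser473-phosphorylated Akt read by HTRF (ex 330 nm, em 615/665 nm) as the 665/615 ratio.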
TCR act = T cell receptor activation. primary human leukocytes, anti-CD3, IL-2 HTRF, 48 h. Potency, µM (titrated, usually from 9.22 µM), usual class: activators. 330,000 tested, under 10 active; active = well fitted activation curve with a large enough effect; inconclusive = small, poorly fitted or top-dose-only effect, or another doubt; inactive = no such curve, though single readings can be large or run the other way
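1) Mix primary human leukocytes, a-CD3 beads and compound. 2) Incubate 48 hr. 3) Add HTRF IL-2 reagents (a-IL-2-K, a-IL-2-d2).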
CCT modulator = cytosolic chaperonin activity modulation; AID 651819; activity change, % (concentration not given with the values), hits read low; purified chaperonin ATPase assay, HTRF ADP detection, 30 min; 0.3% of 360,000 active; in the data active = activity change below about -30%
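Nucleotide hydrolysis assay: TRiC at 20–40 nM final (set by batch activity) with 10 uM ATP, 30 min at 37 °C, in presence of 76 uM compound. Detection by competitive ADP HTRF, 30 min ambient.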
TSHR antag = human thyrotropin receptor antagonism; activity change, negative = inhibition, % at 11.5 µM; AID 504810; 0.2% of 330,000 active; TSHR-expressing cells, TSH-stimulated cAMP HTRF, 2 h; hits give low values;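 active = activity change below a set negative limit, meaning inhibition stronger than a set level, cut at about -70% in these data; inconclusive = activity change between two set negative limits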
Target sequence (P16473 whole entry, looked up): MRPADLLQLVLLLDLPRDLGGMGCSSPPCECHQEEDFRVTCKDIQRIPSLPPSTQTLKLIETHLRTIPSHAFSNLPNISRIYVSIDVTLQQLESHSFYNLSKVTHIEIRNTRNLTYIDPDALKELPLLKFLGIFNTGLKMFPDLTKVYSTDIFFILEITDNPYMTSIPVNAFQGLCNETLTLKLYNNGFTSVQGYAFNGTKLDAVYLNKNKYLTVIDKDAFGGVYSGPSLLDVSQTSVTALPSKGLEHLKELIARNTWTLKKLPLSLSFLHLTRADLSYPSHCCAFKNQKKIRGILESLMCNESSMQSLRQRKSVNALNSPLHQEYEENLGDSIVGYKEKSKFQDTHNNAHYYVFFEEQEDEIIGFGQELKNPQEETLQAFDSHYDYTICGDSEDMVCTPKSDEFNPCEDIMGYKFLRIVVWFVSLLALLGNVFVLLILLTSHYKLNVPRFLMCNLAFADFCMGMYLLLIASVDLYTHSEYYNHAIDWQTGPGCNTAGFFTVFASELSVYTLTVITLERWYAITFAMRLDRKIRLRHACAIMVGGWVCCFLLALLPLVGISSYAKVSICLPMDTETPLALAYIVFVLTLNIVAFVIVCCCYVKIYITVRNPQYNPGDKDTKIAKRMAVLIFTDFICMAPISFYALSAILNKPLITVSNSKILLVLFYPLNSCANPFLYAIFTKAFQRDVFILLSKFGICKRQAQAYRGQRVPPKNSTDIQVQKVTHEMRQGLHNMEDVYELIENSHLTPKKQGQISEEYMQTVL
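Freshly harvested TSHR cells receive pin-tooled compound, then EC80 TSH at 4nM final. After 2 hours at 37 deg C, antibody in lysis buffer and cAMP-d2 are added; 30 minutes at ambient temperature precede the HTRF read.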
Large screens that a line does not name were inactive.

N#C/C(=C\c1cccc(O)c1)C(=O)Nc1ccc2c(c1)OCCO2	none
O=C1NC(=S)S/C1=C/c1ccc(N2CCOCC2)o1	none
COc1ccc(CCNCCC(=O)Nc2c(C)cc(C)cc2C)cc1OC	none
O=C(CCCN1C(=O)/C(=C/c2ccccc2Cl)SC1=S)Nc1cccnc1	TSHR antag -71.7
O=C(/C=C/c1ccco1)Nc1ccc(Oc2ccc(Cl)cc2)cc1	Akt phos inh -108%
CN(C)C(=O)c1cccc(-c2cnc3c(NC=O)cc(-c4ccccc4F)cn23)c1	none (no result: TCR act, TSHR antag)
Cc1ccc(S(=O)(=O)N(Cc2ccccc2)c2ccccc2C(=O)N2CCCCC2)cc1	TSHR antag -78.4
COc1ccc(NC(=S)N(CCCN2CCOCC2)C(C)c2cc3cccc(OC)c3o2)cc1 (stereo not given)	TSHR antag -75.9
CC(C)CNC(=O)c1ccccc1NC(=O)Nc1ccccc1	Akt phos inh -105%
CC1=NN(c2nc(N)nc(/C(C#N)=C/c3ccc([N+](=O)[O-])o3)n2)C(C)(C)C1	none (no result: TSHR antag)
CCCCOC(=O)CCc1nc2ccccc2[nH]c1=O	none
CC(C)(C)c1onc(OCP(=O)(O)O)c1CC(N)C(=O)O (stereo not given)	none (no result: Akt phos inh, TCR act, CCT modulator)
Cc1cc(C)n(Cc2ccc(C(=O)O)o2)n1	none
CC1CCCN(S(=O)(=O)c2csc(C(N)=O)c2)C1 (stereo not given)	TSHR antag -139.9
Cc1ccc(C(=O)NCC(=O)OC(C)C(=O)Nc2ccc(N(C)C)cc2)cc1C (stereo not given)	none
Clc1ccc(C2Nc3cccc4cccc(c34)N2)cc1	CCT modulator -55.5, TSHR antag inconclusive
COc1cccc(-c2cnc3c(NC(C)=O)cc(-c4ccc(C(=O)NC5CC5)cc4)cn23)c1	CCT modulator -35.3 (no result: TCR act, TSHR antag)
N#C/C(=C\c1ccc(Cl)cc1Cl)c1n[nH]c(Cn2cncn2)n1	Akt phos inh -90%
O=C(CN(CC1CCCO1)C(=O)CNS(=O)(=O)c1ccc(Cl)cc1)NCc1ccco1 (stereo not given)	CCT modulator -46.3
COc1ccc(C(=O)NCc2nnc(SCC(=O)N3CCc4ccccc43)n2Cc2ccccc2)cc1	none
COc1ccc(C(C(=O)NC(C)(C)C)N(CCO)C(=O)CCC(=O)Nc2cc(C)on2)cc1 (stereo not given)	none
CN(C(=O)c1cccc(S(=O)(=O)N2CCCC2)c1)C1CCCCC1	none
Cc1nc(SCC(=O)N2CCN(c3ccccc3)CC2)n[nH]1	TSHR antag -89.5
CC1(C(=O)NCc2ccccc2)CCC(=O)N1CC(F)(F)F (stereo not given)	none (no result: TCR act, TSHR antag)
CCc1ccc(CCC(=O)Nc2sc(C)c(C)c2C(=O)OC)o1	Akt phos inh -91%
CCN(CC)C(=O)CSc1nc2cc3c(cc2c(=O)n1Cc1ccco1)OCO3	CCT modulator -33.7 (no result: TCR act)
O=C(NCc1ccccc1)c1cc(C2COCCN2C(=O)C2CC2)on1 (stereo not given)	none (no result: TCR act, TSHR antag)
COc1ccc(-n2c(C)cc(C(=O)COC(=O)c3ccc(O)cc3O)c2C)cc1	TSHR antag -73.5
Cn1c(=O)c(Nc2ccc(Cl)cc2)c2c3c(cccc31)C(=O)c1ccccc1-2	none
Cn1c(SCc2ccc(C#N)cc2Cl)nc2ccccc21	CCT modulator -35.9
CCn1c(SCc2ccc(C(=O)Nc3nccs3)cc2)nnc1-c1ccc(NC(C)=O)cc1	Akt phos inh -107.4%
CC(OC(=O)c1cccc(N(C)C)c1)C(=O)N1CCc2ccccc2C1 (stereo not given)	none
COc1ccc(C(=O)Nc2ccc3cn[nH]c3c2)c(OC)c1	none
OCCN1CCN(C(=S)c2ccc(Cl)cc2)CC1	none
CC(C)(C)C(=O)NC(=S)NNC(=O)c1sc2ccccc2c1Cl	TSHR antag -94
Cc1cccc(-c2csc(N3CCC(C(N)=O)CC3)n2)c1	none (no result: Akt phos inh, TCR act, CCT modulator)
O=C(CNCc1ccccn1)N1CCc2ccccc2C1	CCT modulator -43.6
COc1ccc(C(=O)NCc2nnc(SCC(=O)Nc3cc(C)on3)o2)cc1OC	none
Oc1[nH]c2c(Cl)cc(Cl)cc2c1N=NC(=S)NCC1CCCO1 (stereo not given)	CCT modulator -39.8
Cc1nnc(Sc2cc(NCCCO)c([N+](=O)[O-])c3nonc23)s1	TSHR antag -85.6
CCOC(=O)c1sc(N)c(C(=O)Nc2ccccc2)c1C	none
O=C(Nc1ccccc1N1CCOCC1)c1ccc(S(=O)(=O)NCc2ccco2)cc1	TSHR antag -77
CC(C)(C)C(=O)COc1ccccc1[N+](=O)[O-]	CCT modulator -48
CC(C)OCCCNC(=O)c1cccc2c1C(=O)c1ccc(Cl)cc1S2(=O)=O	none
Cc1c(NC(=O)c2cc(-n3cnnc3)ccc2Cl)cccc1-c1nc2ccccc2s1	Akt phos inh -87.9%
O=C(NCCS(=O)(=O)N1CCCCCC1)c1ccc(F)cc1	none
Cc1ccc(C(C#N)c2ccc3c(C(F)(F)F)cc(C(F)(F)F)nc3n2)cc1 (stereo not given)	CCT modulator -45.1
COc1ccccc1N1CCN(C(=O)c2ccc(Cn3c(=S)[nH]c4cc5c(cc4c3=O)OCO5)cc2)CC1	CCT modulator -31.0 (no result: TCR act)
Cc1ccc(S(=O)(=O)CCC(=O)c2cccc([N+](=O)[O-])c2)cc1	TSHR antag -105 (no result: TCR act)
COc1ccccc1NC(=O)COC(=O)C1CC2CCCC(C1)C2=O (stereo not given)	none
CCC(C)NC(=O)c1ccccc1NC(=O)Nc1ccccc1 (stereo not given)	none
Cc1ccsc1CNC(=O)C1(C)CCN1C(=O)C(C)C (stereo not given)	none (no result: TCR act, TSHR antag)
Cc1onc(-c2ccccc2)c1C(=O)OCC(=O)Nc1ccc2c(c1)OCO2	CCT modulator -43.3
O=C(Nc1ccc(O)cc1)N1CCOCC1	none (no result: TCR act)
CCCCn1c(O)c2n(c1=O)Cc1ccccc1N=C2c1ccc(OC)cc1	none (no result: TCR act, TSHR antag)
O=C(COC(=O)c1cc(S(=O)(=O)N2CCOCC2)c(Cl)cc1Cl)NCc1ccco1	none
N#CC1(NC(=O)CSc2nnc(-c3ccccc3F)o2)CCCCC1	none
CCOC(=O)c1c(C)[nH]c(C(=O)OCC(=O)NC2CCS(=O)(=O)C2)c1C (stereo not given)	Akt phos inh -112%
Cc1cc(C)c[n+](-c2[nH]c(=O)sc2/C=N/N=C(\[O-])c2cccnc2)c1	none
CCCCN(CC)C(=O)CSc1nc2n[nH]c(C)c2c(=N)n1-c1cccc(C)c1	none
CN1CCN(S(=O)(=O)c2ccc(N3CCN(c4ccccc4Cl)CC3)nc2)CC1	none
CCCCC(=O)Nc1ccc(NC(=O)c2cc(OC)c(OC)c(OC)c2)cn1	none
CCOC(=O)c1[nH]c(C)c(C(=O)OCC(=O)NC2CCS(=O)(=O)C2)c1C (stereo not given)	none
CC(C)C1NC2(C(=O)c3ccccc3C2=O)C2C(=O)N(c3ccc(F)cc3)C(=O)C12 (stereo not given)	Akt phos inh -120.2%
O=S(=O)(Nc1ccccn1)c1ccc(-n2cccn2)cc1	CCT modulator -82.0 (no result: Akt phos inh)
COC(CNC(=O)C1CCN(S(=O)(=O)c2cccc3nsnc23)CC1)OC	CCT modulator -75.3 (no result: Akt phos inh)
CCC(=O)Nc1nn(C)c2nc3c(C)cccc3cc12	Akt phos inh -113.2%
CN(C)NC(=S)NC1CC2CCC1C2 (stereo not given)	none
